# Measurements as given in the supplement of paper PMC6555819.
# Columns and labels:
# Assay in all cases: PBM binding z-score (relative to random genomic background probes); higher = stronger binding; sequences stand for … in GC…GCGATTGACAGCGTAGAATGAAGG
# [1] = tested on: RARb homodimer (NR concentration 270 nM)
# Method in brief: (§1)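 The probes on custom Agilent 4×180K protein-binding microarrays were double-stranded, with 34-nt variable regions bearing direct-repeat seeds, single-nucleotide variants, half-site ablations and random human genomic background sequences. Incubation lasted 1 h with ligand-free nuclear receptor dimers in PBS pH 7.4, 2% milk, 0.02% Triton X-100, 1 mM DTT, 0.2 mg/mL BSA and 0.4 mg/ml salmon testes DNA. Antibodies against each partner (one per run) detected bound dimers, and fluorescence scans were regression-normalized. Binding z-scores take the random background probes as reference.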
# [2] = tested on: RARg:RXRa (NR concentration 270 nM, RXRa partner concentration 90 nM)
# Method in brief: as §1
# [3] = tested on: RARg homodimer (NR concentration 270 nM)
# Method in brief: as §1
# [4] = tested on: RXRa DBDmut IVT, anti-RXR (DBD mutation: RXRa K156A/R161A, NR concentration 90 nM)
# Method in brief: as §1
# [5] = tested on: RXRa homodimer (NR concentration 180 nM)
# Method in brief: as §1
# [6] = tested on: THRa:RXRa (NR concentration 90 nM, RXRa partner concentration 90 nM)
# Method in brief: as §1
# [7] = tested on: THRa homodimer (NR concentration 90 nM)
# Method in brief: as §1
# [8] = tested on: VDR:RXRa (NR concentration 270 nM, RXRa partner concentration 90 nM)
# Method in brief: as §1
# [9] = tested on: VDR homodimer (NR concentration 270 nM)
# Method in brief: as §1
Sequence,PBM binding z-score [1],PBM binding z-score [2],PBM binding z-score [3],PBM binding z-score [4],PBM binding z-score [5],PBM binding z-score [6],PBM binding z-score [7],PBM binding z-score [8],PBM binding z-score [9]
ATATGTGGGTTAGCTGGGGTCATTCAGACTAGGC,3.54,3.97,2.93,2.16,5.59,5,3.84,5.99,5.73
TAGCCTAGGTCATGGGCCACTATACCACGCGAAC,3.27,4.38,4.64,0.641,3.72,3.14,1.57,2.22,0.754
CCGACTCGGGCATAAGGTTACCATAAGCCAGCCC,1.44,1.47,0.909,-0.288,0.905,2.09,0.96,-0.121,-0.223
TCGAGTAGGTTACCAATGGGGAATTCAGCTTTCT,-0.273,0.258,-0.0594,0.599,0.509,-0.0396,-1.08,0.0458,-0.782
ATATGTAGGGTAGCTGGGGTCATTCAGACTAGGC,3.6,3.62,2.23,1.78,5.16,4.74,3.57,5.75,4.92
ACAGACAGGTGATGGAGGTAACTCAGGCTATCAT,0.431,0.0912,0.339,-0.505,0.156,1.05,0.503,0.681,-0.164
TACCCTAGGTCAGATCGGGCCAGTATACGCTATA,2.63,2.98,3.5,0.165,1.54,4.19,0.64,1.17,0.268
CCTACTGTGCCAAAAAGGTCATTGATGCCGATAA,4.41,4.52,3.97,1.73,4.42,3.26,1.48,4.92,3.38
CGAACTATGTCATCCAGGACAGTGAATACATTGA,0.612,0.908,1.14,0.468,0.578,1.71,0.973,1.05,0.592
CCTACTGGGACATCAGGTCATTGATATCAACGTT,2.48,1.91,1.87,0.77,1.54,3.23,3.41,1.99,2.42
ATATGTACGTTATCGGGTCATTCAGTTTGCGCAT,2.25,2.06,1.64,1.78,2.34,3.26,2.69,5.03,4.2
ATATGTAGGTTATCAGGTCATTCAGTTTGCGCAT,3.6,3.19,2.93,1.91,3.12,3.72,3.81,4.71,3.81
GCGACTTGGGCAAAGCAGGTTACCATAAGGTTGG,-0.0673,-0.0478,-0.407,-0.506,0.218,1.39,-0.348,-0.467,-0.774
ATCGAAAGCTCGAGGTGAGTATAGAGAAAGGGAA,-0.503,0.0363,0.189,-0.888,-0.0727,0.963,-0.199,-0.459,-0.71
CCGACTGGGGCAGAAAGGTTACCCTACCATCCGG,2.2,1.35,0.99,-0.847,1.43,1.07,-0.0158,0.717,-0.359
ATAGGTAGGTTACATCCGGGTCATTCAGGCTATG,2.84,3.6,2.45,0.326,2.96,3.77,2.45,4.21,3.59
CCTGCTAGGTCAATTGTCAGCTAAAGCAGCTCGC,2.38,3.24,3.98,1.77,1.41,2.02,0.418,0.479,-0.128
CCTACTGGGCCAAAAAGGTCCTTGATGCCGATAA,0.795,-0.28,-0.148,-0.722,-0.259,-0.265,-0.242,-0.189,-0.393

Sequence,PBM binding z-score [1],PBM binding z-score [2],PBM binding z-score [3],PBM binding z-score [4],PBM binding z-score [5],PBM binding z-score [6],PBM binding z-score [7],PBM binding z-score [8],PBM binding z-score [9]
AGAATGAGGTTATACGTAGATCATGGAAGAAAGT,1.02,2.06,1.29,1.74,2.45,2.42,0.532,1.72,0.975
CCTATTAGTTGTCCATAAGGGCAACCGAAGCTCG,1.81,1.01,0.8,0.67,0.161,1.8,1.64,0.958,1.07
GGAACCAGGGCATTCGAGTTGATAGCATGGCGAT,1.54,1.05,1.49,1.17,0.534,2.66,0.671,2.21,1.97
TCTGCTAGGTCAGTTGGTCAGCTAACGAGCTGCC,2.55,2.58,3.5,0.411,1.02,1.36,-0.176,0.166,-0.401
TCATATAGGTAATACAGTTGAAAGTCGGCATCTA,0.353,0.792,0.493,1.96,1.26,0.327,0.576,1.63,0.467
GTACCAAGGTGAATAGGTCATTGATGAGTAGGCG,3.98,4.79,3.34,-0.0633,3.5,2.82,0.757,2.24,0.849
GCAGACAGGTGAATCGCAGGTAACTCAGGGTGGC,0.0663,0.806,0.164,-0.612,0.449,1.31,-0.285,-0.428,-0.754
GCTGCTAGGTCAGGTTAGTCAGCTAACGGGTACG,2.62,2.89,3.82,0.579,1.17,2.36,0.56,0.235,0.0703
TCATATAGGTAAACGGGTGAAAGTCCGTAAGTTA,0.485,0.423,0.128,1.05,1.03,0.421,-0.157,1.16,0.053
ACTACAGGGTCATCGTAGGCCAGAGTACGCACAG,3.45,5.52,5.09,3.26,5.9,4.64,1.27,5.05,3.36
TCTTGTAGATCAAGAGGAGGTTAAGAAAGATCGA,0.486,0.616,0.204,0.251,0.72,0.611,-0.142,0.632,-0.158
ACTATTAGTTGACTTAGGGCAACCTATACGACGC,0.929,0.744,1.05,0.811,0.654,1.72,0.279,0.406,0.34
CGAACTAGGTCAGAAAAGGACAGTGAAGGATGAT,2.62,2.78,3.84,0.166,0.978,3.91,0.0421,0.459,-0.122
CGATCTAGGTCATTGACAGGACAGTGAATAGTAA,2.8,4.48,4.41,2.67,2.41,3.11,1.21,2.09,1.49
CCTACTGGGCCAAAGGTCATTAATTCCAATGCTC,4.19,5.3,4.49,1.34,6.16,3.01,0.695,4.22,2.77
CCTTGGAGGACAGAAGGTCAGAGCTGTCCGCTTT,3.56,3.54,3.38,0.276,1.95,2.22,0.0306,1.12,0.62
TCATATAGGTAAACAGGTGATAGTCCGTAAGTTA,0.338,0.509,0.323,1.35,0.949,0.375,0.179,0.955,0.482
ACTAGCAGTCCAAGTTTGGGTCACTCAAACAAAG,1.97,0.986,0.834,0.395,0.691,2.16,1.07,0.754,0.0671
